This is a sample that favours compounds with a hit; in the whole collection about 1.6% have one here.
Glyco luc inh – N-linked glycosylation inhibition; hit rate 0.23% among 360,000; reporter increase, % at 12.5 µM; D54 ERlucT glycosylation luciferase reporter, 24 h; percent of 100 nM tunicamycin response;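 active = mean luciferase reporter signal, scaled so untreated is 0 and the glycosylation-blocking control 100, at or above a set limit in every replicate; inconclusive = mean reaches the limit but not every replicate does; inactive = mean below the limit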;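 also: luciferase carries N-glycosylation sites so blocking glycosylation raises the light; 0% = median of neutral control wells and 100% = median of 100 nM tunicamycin wells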
Myeloid diff MLP – myeloid differentiation induction | calls only at 10 µM | hit rate 1% among 360,000 | ER-HoxA9 myeloid progenitors, lysozyme-GFP differentiation, flow cytometry;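 active = normalized GFP-positive differentiation at or above the plate's own cutoff, the solvent-only control mean plus 3 SD; inconclusive = no clear call, values can overlap the other calls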;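 also: cells exposed to compound for four days before flow analysis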
ABCB6 inh MLPCN – inhibitors of human ABC transporter ABCB6; Q9NP58; K562-ABCB6 porphyrin accumulation, flow cytometry, 1 h; active compounds read low; fluorescence ratio to DMSO, % at 10 µM; hit rate 0.19% among 360,000; AID 602162;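 active = fluorescence ratio to DMSO below 75%, the collection mean minus 3 SD; inconclusive = too few cells collected in the well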;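 also: signal is porphyrin accumulated inside mitochondria; 100% equals median channel fluorescence of DMSO control wells; lower ratio means ABCB6 inhibition with less porphyrin fluorescence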
RAD54 inh – blocks human RAD54 Holliday junction branch migration; Q92698; FAM/BHQ fluorescence; inhibition, % at 10.4 µM; hit rate 0.14% among 360,000;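 active = mean normalized replicate activity at least 40 and at least half of replicates scoring 40 or more; inconclusive = only one of the two criteria met; inactive = mean below 40 and under half of replicates reaching 40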;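 also: 0% = median of neutral control wells and 100% = median of positive control wells; inhibitors cause a drop in the FAM fluorescence signal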
Target sequence (Q92698 whole entry, looked up): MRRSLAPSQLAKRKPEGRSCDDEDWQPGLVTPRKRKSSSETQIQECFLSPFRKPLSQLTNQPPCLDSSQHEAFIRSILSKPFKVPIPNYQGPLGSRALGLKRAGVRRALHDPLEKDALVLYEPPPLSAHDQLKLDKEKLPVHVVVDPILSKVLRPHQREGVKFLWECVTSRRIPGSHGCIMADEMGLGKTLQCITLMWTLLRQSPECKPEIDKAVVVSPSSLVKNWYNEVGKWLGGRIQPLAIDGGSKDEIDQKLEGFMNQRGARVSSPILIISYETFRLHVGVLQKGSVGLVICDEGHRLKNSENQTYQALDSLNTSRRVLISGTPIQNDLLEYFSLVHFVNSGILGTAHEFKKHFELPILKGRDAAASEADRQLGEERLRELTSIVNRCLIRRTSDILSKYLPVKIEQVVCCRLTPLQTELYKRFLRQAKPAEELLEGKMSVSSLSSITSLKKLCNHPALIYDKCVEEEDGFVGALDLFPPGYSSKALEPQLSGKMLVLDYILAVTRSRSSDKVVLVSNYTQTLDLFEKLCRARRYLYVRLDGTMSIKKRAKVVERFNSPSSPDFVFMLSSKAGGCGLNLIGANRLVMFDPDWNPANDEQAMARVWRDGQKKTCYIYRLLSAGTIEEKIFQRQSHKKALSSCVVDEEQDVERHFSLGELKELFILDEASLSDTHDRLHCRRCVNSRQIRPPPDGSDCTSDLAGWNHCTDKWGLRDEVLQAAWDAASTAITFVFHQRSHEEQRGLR
Vif inh – blocks HIV Vif function; inhibition, % at 7.49 µM; hit rate 0.35% among 340,000; HEK293T cells, Vif self-association by quenched fluorescence, imaging, 24 h; in the data active = inhibition above about 50%, passing the limit was not always enough; inconclusive = no clear call, values can overlap the other calls; inactive = below about 31%
* hit, by the source's call; i = inactive; u = inconclusive; x = no result given; + = active, no number.

SMILES	Glyco luc inh	Myeloid diff MLP	ABCB6 inh MLPCN	RAD54 inh	Vif inh
CCc1ccc(/C=C2/C(=O)N(c3ccccc3)C(=S)N2CC(=O)OC)s1	2	i	103	1	1
COc1ccc(CCNC(=O)c2nonc2N)cc1OC	2	i	99	1	-3
CC(NC(=O)c1ccco1)C(c1cccs1)N1CCN(c2ccccc2F)CC1 (stereo unspecified)	-2	+	106	2	x
N#C/C(=C\c1ccc(-c2ccc(F)cc2)o1)C(=O)Nc1nc(-c2cccs2)cs1	0	i	106	x	-2
CC=Cc1ccc2n(c1=O)C[C@@H]1[C@@H](CO)[C@H](C(=O)NCCc3cn(C)cn3)N(C(=O)C3CCC3)[C@H]21 (mixture of isomers)	x	x	x	0	x
C[C@H]1CN([C@@H](C)CO)C(=O)c2cc(NS(=O)(=O)c3cccs3)ccc2O[C@H]1CN(C)Cc1ccncc1	x	x	x	-1	x
CCOc1ccc2nc(NS(=O)(=O)Cc3ccccc3)sc2c1	23	i	96	5	106*
COc1ccc2[nH]cc(/C=C/c3cc[n+](C)cc3)c2c1	2	+	315	7	x
C[C@@H]1CN([C@@H](C)CO)C(=O)c2cc(Br)cnc2O[C@H]1CN(C)C(=O)C1CCOCC1	x	x	x	0	x
O=C(O)CN(CC(=O)O)CC(=O)O	3	+	105	-4	-4
CN1CCC(NC(=O)NC2CCCCC2)CC1	1	i	102	-9	-6
Cc1ccc(C(=O)N/C(=C/c2ccc(-c3ccc([N+](=O)[O-])cc3)o2)C(=O)NCCCN(C)C)cc1	-13	+	218	x	14
Cc1[nH]n(-c2ccccc2)c(=O)c1C=Nc1ccc2[nH]c(=O)[nH]c2c1	3	i	100	3	3
Cc1ccc(S(=O)(=O)Nc2ccc3c(c2)C(=O)N([C@H](C)CO)C[C@@H](C)[C@@H](CN(C)S(=O)(=O)c2cn(C)cn2)O3)cc1	x	x	x	6	x
COc1cc(NS(=O)(=O)c2ccc(N/C=C(\C#N)c3nc4cc(Cl)ccc4o3)cc2)nc(OC)n1	2	x	55*	-13	2
COc1ccc(OC)c(/C(O)=C/C(=O)C(=O)Nc2cc(C)ccc2OC)c1	2	i	96	-15	61*
C[C@@H]1CN([C@@H](C)CO)C(=O)c2cc(NC(=O)Nc3ccccc3)ccc2O[C@@H](C)CCCCO[C@H]1CN(C)Cc1ccncc1	x	x	x	-5	x
C[C@H](CO)N1C[C@H](C)[C@H](CN(C)Cc2ccc(C(=O)O)cc2)Oc2ncc(C#CCN(C)C)cc2C1=O	x	x	x	-16	x
CCOc1cc(/C=C2/SC(=S)N(Cc3ccccc3)C2=O)ccc1O	2	+	233	-15	-5
O=C(CNC(=O)[C@@H]1Cc2ccccc2CN1)Nc1ccc2c(c1)OCO2	0	+	103	-3	-8
COc1cc(NC(=S)N2CCN(C/C=C/c3ccccc3)CC2)cc(OC)c1	1	+	397	x	-5
Cc1ccc(S(=O)(=O)/N=C2\C=C(NS(=O)(=O)c3ccccc3)C(=O)c3ccccc32)cc1	5	i	96	-4	15
Cc1noc(C)c1S(=O)(=O)N(C)C[C@@H]1OCCCC[C@@H](C)Oc2ccc(NS(=O)(=O)c3ccc(F)cc3)cc2C(=O)N([C@@H](C)CO)C[C@H]1C	x	x	x	-2	x
C[C@@H]1CCCCO[C@H](CN(C)C(=O)Nc2ccc(F)cc2)[C@H](C)CN([C@@H](C)CO)C(=O)c2cc(NC(=O)CCCN(C)C)ccc2O1	x	x	x	5	x
COc1cccc(N2CCN(C(C)C(=O)NC34CC5CC(CC(C5)C3)C4)CC2)c1 (stereo unspecified)	0	+	99	6	4
SMILES	Glyco luc inh	Myeloid diff MLP	ABCB6 inh MLPCN	RAD54 inh	Vif inh
C[C@@H]1CN([C@@H](C)CO)C(=O)c2cc(NC(=O)Nc3ccccc3)ccc2O[C@@H](C)CCCCO[C@@H]1CN(C)C(=O)Cc1ccccc1	x	x	x	2	x
O=C(O)CSc1ncnc2c1oc1ccccc12	1	i	90	-9	16
COC(=O)c1cc(=O)n(-c2ccc(F)cc2)c(=Nc2ccc(F)cc2)s1	39*	i	99	-5	-5
CC(NC(=O)c1ccco1)C(=O)N1CCc2ccccc2C1 (stereo unspecified)	1	+	106	x	-5
Clc1ccc2c(N/N=C/c3cccnc3)ccnc2c1	5	i	92	71*	-12
COc1cc(CNc2ccc(N3CCCC3)cc2)cc(Cl)c1OC	10	+	150	x	3

Bioassay records from PubChem BioAssay.
